This is part of a sample that, as a whole, favours compounds with a hit. Of some 83,000 tested, about 20% had one in any assay.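 Activity criterion: percent growth below 10, measured after cells in 96-well plates were exposed to a single compound concentration for 48 hours.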 The source made the active and inactive calls.
Assays:
Assay in all cases: NCI-60 one-dose screen, 48 h (100 = growth as untreated, 0 = no growth, -100 = all killed)
Details in all cases: 10 µM unless noted
SR leukemia = test system: SR leukemia
RPMI-8226 leukemia = test system: RPMI-8226 leukemia
OVCAR-8 ovarian = test system: OVCAR-8 ovarian
OVCAR-5 ovarian = test system: OVCAR-5 ovarian
OVCAR-4 ovarian = test system: OVCAR-4 ovarian
SK-OV-3 ovarian = test system: SK-OV-3 ovarian
IGROV1 ovarian = test system: IGROV1 ovarian
OVCAR-3 ovarian = test system: OVCAR-3 ovarian
HS 578T breast = test system: HS 578T breast
NCI/ADR-RES ovarian = test system: NCI/ADR-RES ovarian

Measured: growth

COc1ccc(NC(=O)Cn2c(/C=C/c3ccc([N+](=O)[O-])cc3)nc3ccccc3c2=O)cc1
inactive: SR leukemia 88.9% | RPMI-8226 leukemia 90.6% | OVCAR-8 ovarian 45.8% | OVCAR-5 ovarian 76.4% | OVCAR-4 ovarian 16.4% | SK-OV-3 ovarian 33.6% | IGROV1 ovarian 59.6% | OVCAR-3 ovarian 60.2% | HS 578T breast 29.9% | NCI/ADR-RES ovarian 39%

COc1c(B(O)O)cc(F)cc1-c1nc2c(F)cc3[nH]ncc3c2c2c1CCCC2
inactive: SR leukemia 33% | OVCAR-8 ovarian 10.2% | OVCAR-5 ovarian 15.9% | OVCAR-4 ovarian 39.4% | SK-OV-3 ovarian 25.1% | IGROV1 ovarian 14.6% | OVCAR-3 ovarian 18.6% | HS 578T breast 11.4% | NCI/ADR-RES ovarian 17.4%
active: RPMI-8226 leukemia -5.25%

CCCCNC(=S)Nc1ccc(OCc2nc3ccc(Cl)cc3[nH]2)cc1
inactive: OVCAR-8 ovarian 38.7% | OVCAR-5 ovarian 28.2% | OVCAR-4 ovarian 21.5% | SK-OV-3 ovarian 75.4% | IGROV1 ovarian 12.9% | OVCAR-3 ovarian 13.6% | HS 578T breast 28.5% | NCI/ADR-RES ovarian 21.6%
active: SR leukemia 2.29% | RPMI-8226 leukemia -0.388%

COc1ccc(-c2nc3ccc(-c4nnc(SCC(=O)Nc5ccc(/C(C)=N\O)cc5)o4)cc3[nH]2)cc1
active: HS 578T breast 6.55%
inactive: SR leukemia 47.9% | RPMI-8226 leukemia 36.5% | OVCAR-8 ovarian 55.4% | OVCAR-5 ovarian 113% | OVCAR-4 ovarian 83.3% | SK-OV-3 ovarian 80.1% | IGROV1 ovarian 69.6% | OVCAR-3 ovarian 63.3% | NCI/ADR-RES ovarian 108%

COc1cc(/C=C/C(=O)c2cnn(-c3cc(=O)[nH]c4ccc(Cl)cc34)c2C)cc(OC)c1OC
active: SR leukemia -11.6% | RPMI-8226 leukemia -31.7% | OVCAR-8 ovarian -0.426% | OVCAR-5 ovarian -52.3% | SK-OV-3 ovarian -6.03% | IGROV1 ovarian -35.3% | OVCAR-3 ovarian -61.7% | NCI/ADR-RES ovarian -20.3%
inactive: OVCAR-4 ovarian 17.7% | HS 578T breast 23.9%

Cn1cc(-c2cc(N)n3nc(-c4c[nH]c5ccc(Cl)cc45)cc3n2)c2cccnc21
active: SR leukemia -26.2% | RPMI-8226 leukemia -17.8% | OVCAR-8 ovarian -76.2% | OVCAR-5 ovarian -82.5% | OVCAR-4 ovarian -42% | SK-OV-3 ovarian -73.5% | IGROV1 ovarian -77.7% | OVCAR-3 ovarian -71.3% | HS 578T breast -26.2% | NCI/ADR-RES ovarian -73.8%

C=CCSc1nnc(-c2c(C)nc3sccn23)o1
inactive: SR leukemia 101% | RPMI-8226 leukemia 86% | OVCAR-8 ovarian 98.6% | OVCAR-5 ovarian 85.8% | OVCAR-4 ovarian 102% | SK-OV-3 ovarian 98.6% | IGROV1 ovarian 95.5% | OVCAR-3 ovarian 131% | HS 578T breast 77.1% | NCI/ADR-RES ovarian 82.7%

Cc1nn(-c2ccccc2)c2nc(C)n(CC(=O)N/N=C/c3cccc([N+](=O)[O-])c3)c(=O)c12
inactive: SR leukemia 85.8% | RPMI-8226 leukemia 85.3% | OVCAR-8 ovarian 98.5% | OVCAR-5 ovarian 109% | OVCAR-4 ovarian 91.2% | SK-OV-3 ovarian 92.8% | IGROV1 ovarian 91.8% | OVCAR-3 ovarian 106% | HS 578T breast 92.7% | NCI/ADR-RES ovarian 97%

Nc1cc(-c2c[nH]c3ccc(F)cc23)nc2cc(-c3c[nH]c4ccccc34)nn12
inactive: SR leukemia 15.4% | OVCAR-4 ovarian 47.8% | SK-OV-3 ovarian 18.5% | IGROV1 ovarian 16.2% | OVCAR-3 ovarian 28.8% | HS 578T breast 20.7% | NCI/ADR-RES ovarian 10.7%
active: RPMI-8226 leukemia -1.51% | OVCAR-8 ovarian 4.46% | OVCAR-5 ovarian 1.01%

N#CCc1nnc(NC(=O)c2ccc(-n3c(=O)[nH]c4ccccc4c3=O)cc2)s1
inactive: SR leukemia 93.4% | RPMI-8226 leukemia 111% | OVCAR-8 ovarian 100% | OVCAR-5 ovarian 96.7% | OVCAR-4 ovarian 106% | SK-OV-3 ovarian 106% | IGROV1 ovarian 105% | OVCAR-3 ovarian 104% | HS 578T breast 87.9% | NCI/ADR-RES ovarian 104%

Cn1cc(-c2cc(N)n3nc(-c4c[nH]c5ccccc45)cc3n2)c2cc(F)ccc21
inactive: SR leukemia 13.1% | OVCAR-5 ovarian 34.4% | OVCAR-4 ovarian 35.3% | SK-OV-3 ovarian 97.9% | IGROV1 ovarian 21.2% | OVCAR-3 ovarian 15.8% | HS 578T breast 79.5% | NCI/ADR-RES ovarian 19.1%
active: RPMI-8226 leukemia 0.774% | OVCAR-8 ovarian -43.2%

Cc1cc(=O)oc2cc(OCC(O)CNN3C(=O)c4cccc5c(N6CCN(C)CC6)ccc(c45)C3=O)ccc12 (stereo not given)
inactive: SR leukemia 81.1% | RPMI-8226 leukemia 97.4% | OVCAR-8 ovarian 91.4% | OVCAR-5 ovarian 112% | OVCAR-4 ovarian 99.1% | SK-OV-3 ovarian 116% | IGROV1 ovarian 109% | OVCAR-3 ovarian 103% | HS 578T breast 87.4% | NCI/ADR-RES ovarian 89.4%

Source: PubChem BioAssay (NCI)
